Test results published in PubChem BioAssay AID1159580 (chemical genetic matrix, 2015).
Where “and” joins values, the source holds several entries; their conditions need not be identical. Equal values may be shown once. Hit rate of the full screen: of about 5,500 compounds, about 2,000 (36%) were called active. Roughly 18% stayed inconclusive and do not appear here. No stated cut-off is given here; in the data, active means normalized growth mostly below about 0.91 (no sharp cut-off); inconclusive means no clear call, values can overlap the other calls; inactive means mostly above about 0.92. Some of the results follow.

Assay: chemical genetic growth profiling, strain panel (AID 1159580);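 further: tested at 20 µM; growth read once vehicle control cultures reached saturation at 30 °C; 1 = growth at the plate median or of vehicle wells; lower values mean less growth of the strain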
Conditions: S. cerevisiae deletion strains, growth OD

Measured: normalized growth

CC(=O)Nc1c(I)cc(I)c(C(=O)O)c1I
inactive: locus YAL013W, strain DEP1, active compounds read low 0.992 | locus YAL021C, strain ccr4, active compounds read low 0.986 | locus YAL026C, strain drs2, active compounds read low 0.995 | locus YAL030W, strain snc1, active compounds read low 0.978 | locus YBL061C, strain skt5, active compounds read low 0.974 | locus YBR009C, strain hhf1, active compounds read low 0.992 | locus YBR021W, strain FUR4, active compounds read low 1.02 | locus YBR023C, strain chs3, active compounds read low 0.979 | locus YBR171W, strain sec66, active compounds read low 0.967 | locus YBR229C, strain ROT2, active compounds read low 0.983 | locus YBR231C, strain swc5, active compounds read low 0.971 | locus YBR279W, strain paf1, active compounds read low 0.985 | locus YCL011C, strain gbp2, active compounds read low 0.994 | locus YCL016C, strain dcc1, active compounds read low 0.994 | locus YCL029C, strain bik1, active compounds read low 0.994 | locus YCL069W, strain vba3, active compounds read low 0.98 | locus YCR088W, strain abp1, active compounds read low 0.978 | locus YDL005C, strain med2, active compounds read low 0.967 | locus YDL035C, strain GPR1, active compounds read low 1.01 | locus YDL040C, strain nat1, active compounds read low 0.976 | locus YDL074C, strain BRE1, active compounds read low 1.02 | locus YDL101C, strain DUN1, active compounds read low 0.99 | locus YDL134C, strain PPH21, active compounds read low 0.983 | locus YDL185W, strain tfp1, active compounds read low 0.987 | locus YDL192W, strain arf1, active compounds read low 0.999 | locus YDR001C, strain nth1, active compounds read low 0.991 | locus YDR069C, strain doa4, active compounds read low 0.959 | locus YDR101C, strain arx1, active compounds read low 0.995 | locus YDR137W, strain rgp1, active compounds read low 0.967 | locus YDR150W, strain NUM1, active compounds read low 0.996 | locus YDR159W, strain sac3, active compounds read low 0.967 | locus YDR162C, strain NBP2, active compounds read low 1.02 | locus YDR195W, strain ref2 0.91 | locus YDR297W, strain sur2, active compounds read low 0.994 | locus YDR318W, strain mcm21, active compounds read low 0.995 | locus YDR334W, strain swr1, active compounds read low 0.976 | locus YDR335W, strain msn5, active compounds read low 0.988 | locus YDR388W, active compounds read low 0.988 | locus YDR392W, strain spt3, active compounds read low 1.03 | locus YDR502C, strain sam2, active compounds read low 0.996 | locus YEL003W, strain gim4, active compounds read low 0.978 | locus YEL037C, strain rad23, active compounds read low 0.975 | locus YEL061C, strain CIN8 (second series), active compounds read low 0.966 | locus YEL061C, strain CIN8, active compounds read low 0.999 | locus YER015W, strain faa2, active compounds read low 0.99 | locus YER016W, strain bim1, active compounds read low 0.979 | locus YER110C, active compounds read low 0.989 | locus YER111C, strain swi4, active compounds read low 0.981 | locus YER155C, strain BEM2 (second series), active compounds read low 0.977 | locus YER155C, strain BEM2, active compounds read low 0.986 | locus YER167W, strain BCK2, active compounds read low 0.992 | locus YFR010W, strain ubp6, active compounds read low 0.965 | locus YGL078C, strain dbp3, active compounds read low 0.995 | locus YGL086W, strain mad1, active compounds read low 0.981 | locus YGL167C, strain pmr1, active compounds read low 0.971 | locus YGL173C, strain kem1, active compounds read low 0.99 | locus YGL227W, strain vid30, active compounds read low 0.971 | locus YGL240W, strain doc1, active compounds read low 0.974 | locus YGL248W, strain PDE1, active compounds read low 0.986 | locus YGL253W, strain hxk2, active compounds read low 0.979 | locus YGR078C, strain PAC10, active compounds read low 1.05 | locus YGR135W, strain pre9, active compounds read low 0.994 | locus YGR229C, strain SMI1, active compounds read low 1.06 | locus YGR252W, strain gcn5, active compounds read low 0.986 | locus YHR013C, strain ard1, active compounds read low 0.987 | locus YHR027C, strain rpn1, active compounds read low 0.982 | locus YHR030C, strain SLT2, active compounds read low 0.991 and 1.01 | locus YHR079C, strain IRE1 (second series), active compounds read low 0.998 | locus YHR079C, strain IRE1, active compounds read low 1 | locus YHR094C, strain hxt1, active compounds read low 0.989 | locus YHR129C, strain ARP1, active compounds read low 0.991 | locus YHR142W, strain chs7, active compounds read low 0.987 | locus YHR200W, strain rpn10, active compounds read low 0.991 | locus YIL066C, strain RNR3, active compounds read low 1 | locus YIL073C, strain SPO22, active compounds read low 1.01 | locus YIL125W, strain kgd1, active compounds read low 0.992 | locus YIR030C, strain dcg1, active compounds read low 0.992 | locus YJL092W, strain hpr5, active compounds read low 0.973 | locus YJL095W, strain BCK1 (second series), active compounds read low 0.978 | locus YJL095W, strain BCK1, active compounds read low 1.01 | locus YJL115W, strain asf1, active compounds read low 0.963 | locus YJL129C, strain trk1, active compounds read low 0.946 | locus YJL134W, strain LCB3, active compounds read low 0.994 | locus YJL154C, strain vps35, active compounds read low 0.964 | locus YJL164C, strain tpk1, active compounds read low 0.995 | locus YJL166W, strain qcr8, active compounds read low 0.971 | locus YJL168C, strain set2, active compounds read low 0.99 | locus YJL187C, strain SWE1 (second series), active compounds read low 0.995 | locus YJL187C, strain SWE1, active compounds read low 0.983 | locus YJR043C, strain POL32, active compounds read low 1.03 | locus YJR066W, strain TOR1, active compounds read low 0.963
